Inconclusive results are not listed. Active and inactive are the calls of the source. Calls follow the shape of the dose curve; as a rule, active = well fitted curve in the direction sought with a large enough effect in the repeat runs; inconclusive = weak or mixed curves; inactive = no such curve, though single readings can be large; an effect the other way counts as inactive or inconclusive.
% is scaled to controls: 0 for no effect and ±100 for the full control effect.

A short description of the first assay: qHTS assay to identify small molecule HDAC inhibitors (AID 1259364). Also: potency is read from the fitted curve at half-maximal effect.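 Also: wild-type HCT-116 cells with endogenous class I/II HDAC activity; nearly all actives have a fitted effect of over 45% in size.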 As to activity change, negative = inhibition: top concentration of the series differs between compounds. As to conditions: HCT-116 HDAC-Glo I/II luminescence, 2 h; series mostly up to 92.4 µM; activity change, negative = inhibition: at the top concentration. In outline:
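After a 2 hr compound incubation (37C, 5% CO2), HCT-116 cells seeded at 1,500/well the day before received HDAC-Glo reagent; signal read as luminescence after 30 min at room temperature.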
(qHTS replaces the single test concentration by a dilution series.)
As to `CCCCCCCCCCCCCCn1cc[n+](C)c1`, the Potency entry was “inactive”.

With `O=c1c2ccccc2c(=O)c2c1cc(Cl)c1[nH]c3c([nH]c12)c(Cl)cc1c(=O)c2ccccc2c(=O)c13`, the “activity change, negative = inhibition” value was -0.945% (inactive).

`CC(Cc1ccc(OCC(=O)O)cc1)NCC(O)c1csc(C(F)(F)F)n1` (stereo not drawn): the “activity change, negative = inhibition” value was 4.49% (inactive).

On to `CCC(C)Br` (stereo not drawn), for which the “activity change, negative = inhibition” value is 2.53% (inactive).

`O=[N+]([O-])c1ccccc1-c1ccccc1`: the “activity change, negative = inhibition” value is 1.06% (inactive).

As to `CCN(CC)C(=S)S`, the Potency entry was “inactive”.

`Cc1c([N+](=O)[O-])c(C)c([N+](=O)[O-])c(C(C)(C)C)c1[N+](=O)[O-]`: the “activity change, negative = inhibition” value is -6.09% (inactive).

In the case of `CC(=O)[O-].CC(=O)[O-].CC(=O)[O-].[Cr+3]`, the “activity change, negative = inhibition” value was 2.05% (inactive).

With `CCCCON=O`, the “activity change, negative = inhibition” value is -1.14% (inactive).

For `C[C@@H]1CC2=CC(=O)CC[C@@H]2[C@H]2CC[C@@]3(C)[C@@H](CC[C@]3(C)O)[C@@H]21`, the “activity change, negative = inhibition” value is 0.644% [at 42.5 µM] (inactive).

With `CCNS(=O)(=O)C(F)(F)C(F)(F)C(F)(F)C(F)(F)C(F)(F)C(F)(F)C(F)(F)C(F)(F)F`, the “activity change, negative = inhibition” value was 5.57% (inactive).

As to `OCC(Br)CBr` (stereo not drawn), the “activity change, negative = inhibition” value is 7.07% (inactive).

For `[O]=[Cr][O][Cr]=[O]`, the “activity change, negative = inhibition” value is 3.52% (inactive).

`CC(=O)[O-].CC(=O)[O-].O.O.[Zn+2]`: the “activity change, negative = inhibition” value is 0.984% (inactive).

Regarding `CC1=C2C[C@H]3[C@@H](CC=C4C[C@@H](O)CC[C@@]43C)[C@@H]2CC[C@]12O[C@@H]1C[C@H](C)CN[C@H]1[C@H]2C`, the “activity change, negative = inhibition” value was 0.617% [at 42.5 µM] (inactive).

On to `Oc1cc(Cl)c(Cl)c(Cl)c1Cl`, for which the “activity change, negative = inhibition” value was 2.57% (inactive).

In the case of `CCCCC(CC)COC(=O)c1ccccc1C(=O)OCC(CC)CCCC` (stereo not drawn), the “activity change, negative = inhibition” value is 3.05% (inactive).

As to `CN1C(=O)[C@@H](NC(=O)c2cc3ccccc3[nH]2)N=C(c2ccccc2)c2ccccc21`, the “activity change, negative = inhibition” value is 14.6% [at 42.5 µM] (inactive).

Consider `[Cl-].[Cl-].[Cl-].[Yb+3]`, for which the “activity change, negative = inhibition” value was 12.2% (inactive).

On to `CSC(=O)c1c(C(F)F)nc(C(F)(F)F)c(C(=O)SC)c1CC(C)C`, for which the “activity change, negative = inhibition” value is -5.34% (inactive).

`CN(C)c1ccc(N)cc1`: the Potency is 23.7 µM (active).

In the case of `C[C@H]1[C@H](c2ccc(Cl)cc2)SC(=O)N1C(=O)NC1CCCCC1`, the “activity change, negative = inhibition” value was 6.66% (inactive).

For `CNC(C)(C)Cc1ccccc1`, the “activity change, negative = inhibition” value was 2.54% [at 42.5 µM] (inactive).

As for `CCN(CC)CCN1C(=O)CN=C(c2ccccc2F)c2cc(Cl)ccc21`, the “activity change, negative = inhibition” value was -3.04% [at 42.5 µM] (inactive).

With `CC(=O)C(Cl)C(=O)N(C)C` (stereo not drawn), the “activity change, negative = inhibition” value was 5.01% (inactive).

On to `CCC(C)Nc1c([N+](=O)[O-])cc(C(C)(C)C)cc1[N+](=O)[O-]` (stereo not drawn), for which the “activity change, negative = inhibition” value is 0.667% (inactive).

Turning to `CCn1cc[n+](C)c1` (tested in a mixture with another compound), the “activity change, negative = inhibition” value was 4.92% (inactive).

As to `CCC1COC(Cn2cncn2)(c2ccc(Cl)cc2Cl)O1` (stereo not drawn), the “activity change, negative = inhibition” value was -12.5% (inactive).

For the compound `O=[N+]([O-])c1ccc(CCl)cc1`, the “activity change, negative = inhibition” value is -0.694% (inactive).

As to `CC(C)N(C(=O)SC/C(Cl)=C/Cl)C(C)C`, the “activity change, negative = inhibition” value is 0.277% (inactive).

As to `O.O.O.O=C([O-])[C@H]([O-])[C@@H]([O-])C(=O)[O-].O=C([O-])[C@H]([O-])[C@@H]([O-])C(=O)[O-].[K+].[K+].[Sb+3].[Sb+3]`, the “activity change, negative = inhibition” value is -12.7% (inactive).

Consider `c1ccc(Nc2ccc(Nc3ccccc3)cc2)cc1`, for which the “activity change, negative = inhibition” value was 2.28% (inactive).

As for `COc1ccc(Cc2nccc3cc(OC)c(OC)cc23)cc1OC`, the “activity change, negative = inhibition” value was -15.3% [at 42.5 µM] (inactive).

On to `CCCCCCC[CH2][Sn]([Cl])([Cl])[CH2]CCCCCCC`, for which the “activity change, negative = inhibition” value was -5.88% (inactive).

For the compound `CC(C)N(C(=O)CCl)c1ccccc1`, the “activity change, negative = inhibition” value is -14.7% (inactive).

As for `N#Cc1ccc(N(CC(N)=O)CC(F)(F)F)cc1C(F)(F)F`, the “activity change, negative = inhibition” value is -1.71% (inactive).

For the compound `Oc1cccc(Cl)c1Cl`, the “activity change, negative = inhibition” value was 2.46% (inactive).

As to `ClC1=C(Cl)[C@]2(Cl)[C@@H]3[C@H]4C[C@H]([C@@H]5O[C@H]45)[C@@H]3[C@@]1(Cl)C2(Cl)Cl`, the “activity change, negative = inhibition” value was -2.34% (inactive).

Regarding `CC(=O)[O-].CC(=O)[O-].CC(=O)[O-].[Sb+3]`, the activity change, negative = inhibition was 2.54% [at 3.27 µM] (inactive).

A further assay is described as follows: qHTS assay to identify small molecule HDAC inhibitors - cell viability counter screen (AID 1259365). Also: nearly all actives have a fitted effect of over 50% in size. Particulars: HCT-116 viability, CellTiter-Glo ATP luminescence, 2 h; series mostly up to 92.4 µM; activity change, negative = cytotoxicity: at the top concentration. In outline: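 Luminescence from CellTiter-Glo, developed 30min at room temperature, reports viability of wild-type HCT-116 cells treated 2hr with compounds at 37 C and 5% CO2 after overnight plating.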
As for `CCCCCCCCCCCCCCn1cc[n+](C)c1`, the “activity change, negative = cytotoxicity” value was -21.6% (inactive).

Regarding `CC(Cc1ccc(OCC(=O)O)cc1)NCC(O)c1csc(C(F)(F)F)n1` (stereo not drawn), the “activity change, negative = cytotoxicity” value is 2.65% (inactive).

For the compound `O=[N+]([O-])c1ccccc1-c1ccccc1`, the “activity change, negative = cytotoxicity” value is -3.46% (inactive).

As to `CCN(CC)C(=S)S`, the Potency result was “inactive”.

On to `Cc1c([N+](=O)[O-])c(C)c([N+](=O)[O-])c(C(C)(C)C)c1[N+](=O)[O-]`, for which the “activity change, negative = cytotoxicity” value was -7.51% (inactive).

Take `C[C@@H]1CC2=CC(=O)CC[C@@H]2[C@H]2CC[C@@]3(C)[C@@H](CC[C@]3(C)O)[C@@H]21`: the “activity change, negative = cytotoxicity” value is -0.707% [at 42.5 µM] (inactive).

Take `CCNS(=O)(=O)C(F)(F)C(F)(F)C(F)(F)C(F)(F)C(F)(F)C(F)(F)C(F)(F)C(F)(F)F`: the “activity change, negative = cytotoxicity” value was 1.36% (inactive).

Regarding `[O]=[Cr][O][Cr]=[O]`, the “activity change, negative = cytotoxicity” value is 1.36% (inactive).

With `CC1=C2C[C@H]3[C@@H](CC=C4C[C@@H](O)CC[C@@]43C)[C@@H]2CC[C@]12O[C@@H]1C[C@H](C)CN[C@H]1[C@H]2C`, the “activity change, negative = cytotoxicity” value is -3.44% [at 42.5 µM] (inactive).

For `Oc1cc(Cl)c(Cl)c(Cl)c1Cl`, the “activity change, negative = cytotoxicity” value is 4.29% (inactive).

Take `CCCCC(CC)COC(=O)c1ccccc1C(=O)OCC(CC)CCCC` (stereo not drawn): the “activity change, negative = cytotoxicity” value was -4.26% (inactive).

As to `CSC(=O)c1c(C(F)F)nc(C(F)(F)F)c(C(=O)SC)c1CC(C)C`, the “activity change, negative = cytotoxicity” value was -5.33% (inactive).

On to `CCN(CC)CCN1C(=O)CN=C(c2ccccc2F)c2cc(Cl)ccc21`, for which the “activity change, negative = cytotoxicity” value is -0.604% [at 42.5 µM] (inactive).

As for `CCC(C)Nc1c([N+](=O)[O-])cc(C(C)(C)C)cc1[N+](=O)[O-]` (stereo not drawn), the “activity change, negative = cytotoxicity” value was -9.16% (inactive).

Regarding `CCC1COC(Cn2cncn2)(c2ccc(Cl)cc2Cl)O1` (stereo not drawn), the “activity change, negative = cytotoxicity” value was -4.1% (inactive).

Turning to `O=[N+]([O-])c1ccc(CCl)cc1`, the “activity change, negative = cytotoxicity” value was -2.07% (inactive).

Turning to `CC(C)N(C(=O)SC/C(Cl)=C/Cl)C(C)C`, the “activity change, negative = cytotoxicity” value was -7.66% (inactive).

For the compound `O.O.O.O=C([O-])[C@H]([O-])[C@@H]([O-])C(=O)[O-].O=C([O-])[C@H]([O-])[C@@H]([O-])C(=O)[O-].[K+].[K+].[Sb+3].[Sb+3]`, the “activity change, negative = cytotoxicity” value was 4.48% (inactive).

Take `c1ccc(Nc2ccc(Nc3ccccc3)cc2)cc1`: the “activity change, negative = cytotoxicity” value was -1.65% (inactive).

Consider `COc1ccc(Cc2nccc3cc(OC)c(OC)cc23)cc1OC`, for which the “activity change, negative = cytotoxicity” value was -1.15% [at 42.5 µM] (inactive).

`CC(C)N(C(=O)CCl)c1ccccc1`: the Potency entry was “inactive”.

On to `N#Cc1ccc(N(CC(N)=O)CC(F)(F)F)cc1C(F)(F)F`, for which the “activity change, negative = cytotoxicity” value was -0.0836% (inactive).

As for `Oc1cccc(Cl)c1Cl`, the “activity change, negative = cytotoxicity” value is -0.0008% (inactive).

As for `ClC1=C(Cl)[C@]2(Cl)[C@@H]3[C@H]4C[C@H]([C@@H]5O[C@H]45)[C@@H]3[C@@]1(Cl)C2(Cl)Cl`, the “activity change, negative = cytotoxicity” value is -8.04% (inactive).

Values taken from PubChem BioAssay (Tox21).
